Experimental data as given in PubChem BioAssay AID596 (National Center for Advancing Translational Sciences (NCATS), 2007).
Among all 71,000 compounds or so, about 1,400 (2%) were called active. Roughly 3% stayed inconclusive and do not appear here. Calls follow the shape of the dose curve; as a rule, active = well fitted curve in the direction sought with a large enough effect; inconclusive = small, poorly fitted or top-dose-only effect; inactive = no such curve, though single readings can be large or run the other way. Only a selection was taken, and actives are over-represented in it overall.

target: Microtubule-associated protein tau (Homo sapiens) (UniProt P10636); assay: qHTS Assay for Tau Filament Binding; conditions: recombinant tau filaments, thioflavin S fluorescence, 15 h, filaments grown with octadecylsulfate alongside compound; series mostly up to 57.1 µM; activity change, negative = inhibition: at the top concentration;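 also: actives lower thioflavin S fluorescence by blocking filaments or displacing dye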
Method in brief: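 Recombinant tau protein (human, 1 uM final) plus 30 uM ODS in HEPES pH 7.4 with NaCl, DTT and thioflavine S. Compound present from the start; fluorescence at 510 nm after 15 h, 37 C.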
% is scaled to controls: 0 for no effect and ±100 for the full control effect; potency is read from the fitted curve at half-maximal effect.

Sequence of Microtubule-associated protein tau (Homo sapiens) (P10636 whole entry, looked up): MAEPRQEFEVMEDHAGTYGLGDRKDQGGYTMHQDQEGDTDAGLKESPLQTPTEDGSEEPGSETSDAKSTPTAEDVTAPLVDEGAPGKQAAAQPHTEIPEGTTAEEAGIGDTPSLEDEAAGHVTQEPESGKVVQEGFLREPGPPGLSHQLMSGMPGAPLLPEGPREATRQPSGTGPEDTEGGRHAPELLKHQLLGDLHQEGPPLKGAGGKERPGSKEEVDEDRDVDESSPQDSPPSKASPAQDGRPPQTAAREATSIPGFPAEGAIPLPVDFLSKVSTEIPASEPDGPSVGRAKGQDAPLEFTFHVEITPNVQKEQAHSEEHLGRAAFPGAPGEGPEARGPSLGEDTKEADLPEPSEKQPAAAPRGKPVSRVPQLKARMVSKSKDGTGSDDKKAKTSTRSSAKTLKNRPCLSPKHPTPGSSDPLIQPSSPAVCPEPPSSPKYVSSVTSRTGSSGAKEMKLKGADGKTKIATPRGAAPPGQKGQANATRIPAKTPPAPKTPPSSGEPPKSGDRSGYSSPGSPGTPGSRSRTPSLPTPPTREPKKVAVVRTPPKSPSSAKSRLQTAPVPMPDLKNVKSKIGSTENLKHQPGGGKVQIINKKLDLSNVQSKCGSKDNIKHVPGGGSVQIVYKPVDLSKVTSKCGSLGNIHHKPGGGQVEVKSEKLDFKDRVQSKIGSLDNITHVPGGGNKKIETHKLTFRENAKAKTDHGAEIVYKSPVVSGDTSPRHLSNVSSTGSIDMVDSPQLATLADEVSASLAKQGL

Row | SMILES | activity change, negative = inhibition | Potency
1 | Cc1cc(C)c2c(n1)nn1c(N3CCOCC3)cc(C)nc21 | 18.9% (inactive) | 
2 | COc1cc([C@H]2c3cc4c(cc3[C@@H](O[C@@H]3O[C@H]5CO[C@@H](C)O[C@]5(O)C[C@H]3O)[C@@H]3COC(=O)[C@H]23)OCO4)cc(OC)c1O | 0.5% (inactive) | 
3 | O=C(O)CC(C(=O)O)C(CC(=O)O)C(=O)O (configuration not stated) | -2.3% (inactive) | 
4 | O=C(CSc1nc2[nH]ncc2c(=O)n1-c1ccccc1)N1CCCc2ccccc21 | 13.4% (inactive) | 
5 | CCC(C)(C)n1nnnc1C(c1ccccc1OC)N1CCSCC1 (configuration not stated) | -8.9% (inactive) | 
6 | O=C1C(=O)N(CCN2CCOCC2)C(c2ccccn2)/C1=C(/O)c1ccc(Cl)cc1 (configuration not stated) | 64.6% (inactive) | 
7 | c1ccc2sc(SCCSc3nc4ccccc4s3)nc2c1 | -3.1% [at 11.4 µM] (inactive) | 
8 | O=C(O)/C(=C/c1c(C(=O)O)[nH]c2cc(Cl)cc(Cl)c12)c1ccccc1 | -6.4% (inactive) | 
9 | C/C(=C\c1ccco1)C1Nc2cccc3cccc(c23)N1 |  | 15.8 µM (active)
10 | CCN(CC)S(=O)(=O)N1CCC(C(=O)NC(C)CCc2ccccc2)CC1 (configuration not stated) | 6% (inactive) | 
11 | COc1ccc(-c2n[nH]c(C)c2-c2ccc(OC)c(OC)c2)c(O)c1 | 1.1% (inactive) | 
12 | CCn1c(COc2cccc(OC)c2)nnc1SCC(=O)N1CCOCC1 | 3% (inactive) | 
13 | CCc1c(C)nc(N)n2c(SCC(=O)N3CCN(c4ccccc4)CC3)nnc12 | 1.5% (inactive) | 
14 | CCOC(=O)CSc1nc2c(sc(=S)n2CCc2ccccc2)c(=O)n1Cc1ccco1 | 98.7% (inactive) | 
15 | Cc1ccc(Cn2c(NC(=O)c3ccco3)nc3ccccc32)cc1 | 14.6% (inactive) | 
16 | O=C(c1cnccn1)N1CCC2(CCN(Cc3cc(C(F)(F)F)cc(C(F)(F)F)c3)CC2)CC1 | -9.4% (inactive) | 
17 | O=C1c2ccccc2C(=O)N1CCCSc1ccccc1 | -2.3% [at 11.4 µM] (inactive) | 
18 | C1CCC2OC2C1 (configuration not stated) | 2.7% (inactive) | 
19 | O=C(CSc1nnc(Cc2ccccc2)n1-c1ccccc1)N1CCOCC1 | -4% (inactive) | 
20 | Cc1ccc(C2CC(c3cccc(Br)c3)n3nc(N)nc3N2)cc1 (configuration not stated) | -30% (inactive) | 
21 | CC(=O)OCCC(C)C | -0.1% (inactive) | 
22 | O=c1c2ccccc2oc2nc(C3CCCCC3)n(Cc3ccco3)c(=O)c12 | -13.1% (inactive) | 
23 | COc1ccc(S(=O)(=O)Nc2ccc3c(c2)OCO3)cc1Cl |  | 20 µM (active)

Row | SMILES | activity change, negative = inhibition | Potency
24 | Cc1ccc(NC(=O)c2cc(-c3ccc(C)o3)nc3ccccc23)nc1 |  | 10 µM (active)
25 | CCOc1ccc(NCCC(=O)c2ccc3c(c2)OCO3)cc1 |  | 25.1 µM (active)
26 | N=C(CC(=O)Nc1ccccn1)c1ccccc1 | -2.3% [at 11.4 µM] (inactive) | 
27 | Cc1ccccc1NC(=O)c1ccccc1 | 0.4% (inactive) | 
28 | Cc1ccc(Cn2c(C)nc3c(c2=O)c2nc4ccccc4nc2n3Cc2ccco2)cc1 |  | 25.1 µM (active)
29 | Cc1ccc2c(NC(=O)C3CC3)cccc2n1 | -1.6% (inactive) | 
30 | COc1ccccc1-c1nc(N2CCN(C)CC2)c2ccccc2n1 | -25.5% (inactive) | 
31 | COCCNc1cc(-c2c(C)noc2C)ncn1 | -2.4% (inactive) | 
32 | CC[C@@H]1Cc2cc(O)ccc2C2=C1c1ccc(O)cc1C[C@H]2CC |  | 25.1 µM (active)
33 | Cc1ccc2nc(-c3ccccc3)cc(C(=O)O)c2c1 | 1.3% (inactive) | 
34 | COc1ccc(-n2c(=O)c(C)nc3cnc(N4CCOCC4)nc32)cc1 | -8.4% (inactive) | 
35 | c1ccc(-c2oc3ncnc(N4CCOCC4)c3c2-c2ccccc2)cc1 | 1.3% (inactive) | 
36 | COC(=O)C1(Cc2ccccc2)C=C2C(=C(C)C(=O)C2C)CN1 (configuration not stated) | 21.1% (inactive) | 
37 | c1cnn(-c2cc(N3CCOCC3)ncn2)c1 | -1.2% (inactive) | 
38 | O=C(Cn1cnc2c(nnn2Cc2ccc(F)cc2)c1=O)NCc1ccc2c(c1)OCO2 | 7.3% (inactive) | 
39 | O=[n+]1c2c(n([O-])c3cc(Br)ccc31)CCC2 |  | 25.1 µM (active)
40 | CN(C(=O)COc1ccccc1)c1nnc(-c2ccncc2)s1 | -17.9% (inactive) | 
41 | O=c1c(-c2cccs2)nc2cnc(Oc3ccccc3)nc2n1-c1ccccc1 | 47.6% (inactive) | 
42 | C[C@]12C=CC(=O)C=C1CC[C@@H]1[C@@H]2C(=O)C[C@@]2(C)[C@H]1CC[C@]2(O)C(=O)CO | -6.3% (inactive) | 
43 | O=C(c1ccc2c(c1)N(Cc1ccc(F)cc1)C(=O)CS2)N1CCOCC1 | -5.7% (inactive) | 
44 | Cc1c(C)c2c(c(C)c1O)CC[C@@](C)(CN1CCN(c3cc(N4CCCC4)nc(N4CCCC4)n3)CC1)O2 |  | 12.6 µM (active)
45 | Cc1ccccc1C(=O)O | 1% (inactive) | 
46 | CCCCN(CC)C(=O)CN(C)S(=O)(=O)c1cccc2nsnc12 | -4.7% (inactive) | 

Row | SMILES | activity change, negative = inhibition | Potency
47 | CC(Cc1ccccc1)C(=O)N(C)Cc1ccccc1 (configuration not stated) | -18.4% (inactive) | 
48 | COc1ccccc1CNc1nc(-c2c(C)noc2C)nc2ccccc12 | 91.2% (inactive) | 
49 | CCOc1ccc(NC(=O)CCS(=O)(=O)c2cccc3nsnc23)cc1 | -9.9% (inactive) | 
50 | Cc1cccc(OCC(O)Cn2c(=N)n(CCN3CCOCC3)c3ccccc32)c1 (configuration not stated) | 16% (inactive) | 
51 | COC(=O)c1[nH]c2ccccc2c1NS(=O)(=O)c1ccc(OC)cc1OC | 0.1% (inactive) | 
52 | CC(C)OCCCNc1nc2c(c(=O)n(Cc3ccccc3F)c(=O)n2C)n1C | 8.7% (inactive) | 
53 | COc1ccc(N)c(C)c1 | -6.8% (inactive) | 
54 | CCOC(=O)CSc1nnc(NC(=O)c2cccc(S(=O)(=O)N3CCCCC3)c2)s1 | 5.8% (inactive) | 
55 | O=C(C(Cc1ccccc1)n1cccc1)N1CCN(C2CCCCC2)CC1 (configuration not stated) | -11.5% (inactive) | 
56 | Cc1ccnc(SCCn2c(N(C)Cc3ccccc3)nc3c2c(=O)n(C)c(=O)n3C)n1 | 0.1% (inactive) | 
57 | Cc1nc2c(c(=O)n1Cc1ccco1)c1nc3ccccc3nc1n2Cc1ccccc1 |  | 15.8 µM (active)
58 | O=c1nc(N2CCOCC2)nc2n1CCO2 | -11.4% (inactive) | 
59 | CCCCCCN(C(=O)CCCCCN1C(=O)NC(c2ccc(C(F)(F)F)cc2)C(C(=O)OCc2ccccc2)=C1C)C(C(=O)NCCCC)c1ccc(OCC(=O)OC)c(C(=O)OC)c1 (configuration not stated) | 72.4% (inactive) | 
60 | CCc1ccc(N(CC)c2ncnc3nc[nH]c23)cc1 | 14.7% (inactive) | 
61 | CCN(CC)CCN1C(=O)C(=O)/C(=C(/O)c2ccc(OC)c(OC)c2)C1c1ccccn1 (configuration not stated) |  | 20 µM (active)
62 | COc1ccc(Cl)cc1S(=O)(=O)Nc1cccc(C(=O)O)c1 | 11.9% (inactive) | 
63 | COc1cccc(-c2nc3cc(C)ccc3o2)c1 | -7.9% (inactive) | 
64 | O=C1c2ccccc2-c2ncnc3c(N4CCOCC4)cc(N4CCOCC4)c1c23 |  | 5.01 µM (active)
65 | CCCCCC(=O)Nc1ccc2oc(-c3ccncc3)nc2c1 | -29.6% (inactive) | 
66 | COCCCNC(=O)CSc1nc2ccc(N3CCOCC3)cc2c(=O)n1CCc1ccccc1 | -17.5% (inactive) | 
67 | COc1cc(Br)cc(/C=N/c2ncn[nH]2)c1O |  | 1.58 µM (active)
68 | Brc1ccc(OCCn2ccnc2)cc1 | -24.1% (inactive) | 
69 | COc1cccc(-c2nc(Nc3ccncc3)c3ccccc3n2)c1 | 105% (inactive) | 

Row | SMILES | activity change, negative = inhibition | Potency
70 | COc1ccc(OC)c(Nc2nc(-c3ccc(O)c(O)c3)cs2)c1 |  | 20 µM (active)
71 | Cc1cccc(NC(=O)CSC(N)=O)c1C | 3.4% (inactive) | 
72 | C[N+](C)(CCCCCC[N+](C)(C)CCCN1C(=O)c2cccc3cccc(c23)C1=O)CCCN1C(=O)c2cccc3cccc(c23)C1=O |  | 2 µM (active)
73 | CC(C)n1c(SCC(=O)Nc2ccccc2N2CCCCC2)nc2c1c(=O)n(C)c(=O)n2C | 5% (inactive) | 
74 | O=C(Cl)c1ccccc1[N+](=O)[O-] | 8% (inactive) | 
75 | CN(C(=O)COc1nnc(-c2cccs2)c(-c2cccs2)n1)c1ccccc1 |  | 25.1 µM (active)
76 | COc1ccccc1-c1nc(NCCNC(C)=O)c2ccccc2n1 | -3.8% (inactive) | 
77 | Cc1cc(=O)oc(C)c1C(=O)Nc1cnc2ccccc2c1 | 288% (inactive) | 
78 | CCOC(=O)C(C)Oc1cccc2c(=O)n(CC(=O)N3CCc4ccccc43)ccc12 (configuration not stated) | 40.3% (inactive) | 
79 | CCCC(=O)Nc1cc(OCC)c(NC(=O)NC2CCCCC2)cc1OCC | 0.7% (inactive) | 
80 | CCOc1cc(N2CCOCC2)c(OCC)cc1NC(=O)COc1cccc2cccnc12 |  | 25.1 µM (active)
81 | CC(C)Nc1nc(N(c2ccccc2)c2ccccc2)nc(-n2ccnc2)n1 | 5% (inactive) | 
82 | O=C(OCC(COC(=O)c1ccccc1)(COC(=O)c1ccccc1)COC(=O)c1ccccc1)c1ccccc1 | 2.5% (inactive) | 
83 | CCOC(=O)c1cn(CC(=O)Nc2ccc(C(C)C)cc2)nn1 | -18% (inactive) | 
84 | CCn1c(SCC(=O)NCC2CCCO2)nc2cc(S(=O)(=O)N3CCCCC3)ccc21 (configuration not stated) | 0.9% (inactive) | 
85 | C/C=C/C=C/C(=O)O | -9.3% (inactive) | 
86 | COCCCn1c2nc3ccccc3nc2c2c(=O)n(Cc3ccc(Cl)cc3)c(C)nc21 | 13.7% (inactive) | 
87 | COC(=O)[C@@]1(C)C=C[C@@H](Cc2ccccc2)N1C(C)=O | -6.5% (inactive) | 
88 | CCNC(=S)NCC | -11.9% (inactive) | 
89 | O=S(=O)(NCc1cccnc1)c1ccc(Br)s1 | -1.9% (inactive) | 
90 | COc1ccccc1-c1nc(NCc2cccs2)c2ccccc2n1 |  | 2.51 µM (active)
91 | CCCCCCc1ccc(O)cc1O | -23.7% (inactive) | 
92 | CC(=O)N1CCC(C(=O)Nc2nc(-c3ccccc3)ns2)CC1 |  | 10 µM (active)

Row | SMILES | activity change, negative = inhibition | Potency
93 | Oc1ccc(-c2csc(Nc3cccnc3)n2)cc1 | -0.1% (inactive) | 
94 | Cc1noc(C)c1-c1cc(NCc2cccnc2)ncn1 | 5.5% (inactive) | 
95 | COc1ccc(N2C(=O)c3cccc4cccc(c34)C2=O)nn1 | 9.7% (inactive) | 
96 | COC(=O)CCNc1ccc2c(c1)OCCO2 | 1.2% (inactive) | 
97 | CCCC(=O)Nc1c(O)c2ccccc2[nH]c1=O | 0.1% (inactive) | 
98 | CC1=Nn2c(nnc2-c2ccccc2)SC1 | 1.3% (inactive) | 
99 | CCN(CC)CCN1C(=O)C(=O)/C(=C(/O)c2ccccc2)C1c1ccccc1F (configuration not stated) | 6.1% (inactive) | 
100 | Cc1cccc(C(=O)O)c1[N+](=O)[O-] | 11.9% (inactive) | 
101 | CCCn1c(SCC(N)=O)nnc1C(C)C | 2.8% (inactive) | 
102 | COc1ccc(C(=O)Nc2ccc3c(c2)OCO3)cc1OC | -6% (inactive) | 
103 | COc1ccccc1-c1cc(NCc2cccs2)ncn1 | -0.6% (inactive) | 
104 | CCCC(=O)Nc1ccc2c(c1)nc1n2CCSC1 | -16.2% (inactive) | 
105 | CCOc1ccc(-c2cn(S(=O)(=O)c3cccc4nsnc34)nc2N)cc1 |  | 25.1 µM (active)
106 | CC1CCCC(NC(=O)CSc2nccn2C)C1C (configuration not stated) | 9% (inactive) | 
107 | CC(C)CNS(=O)(=O)c1ccc(OCC(=O)Nc2ccc3c(c2)OCO3)c(Cl)c1 | 101% (inactive) | 
108 | COc1ccc(F)cc1S(=O)(=O)Nc1ccc2c(c1)OCO2 | -5.1% (inactive) | 
109 | CCCCn1c(SCC(=O)NCC2CCCO2)nc2ccc(N3CCOCC3)cc2c1=O (configuration not stated) |  | 15.8 µM (active)
110 | CCCC[C@@H]1C[C@H]1C(NC(=O)c1ccco1)c1ccc(C(=O)OC)cc1 (some centres not stated) | 8.7% (inactive) | 
111 | CCCS(=O)(=O)Nc1c(C(=O)O)[nH]c2ccccc12 |  | 25.1 µM (active)
112 | CNc1nc(-c2ccccc2OC)nc2ccccc12 |  | 12.6 µM (active)
